# Test results: PubChem BioAssay
# Several values for one entry are separate records, joined by “and”; a condition that tells them apart may be missing. Equal entries are not always repeated. For part of these data: Entries with a potency or affinity are not part of this list. Activity calls are given as the source filed them.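 How the source made its calls, unless noted: active means at least 20% inhibition of 6-phosphogluconate dehydrogenase activity; inactive means the rest.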
# Assays:
# [1] = target: 6-phosphogluconate dehydrogenase, decarboxylating (Homo sapiens) (UniProt P52209); assay: inhibition of human phosphogluconate dehydrogenase – biochemical, recombinant enzyme, NADPH absorbance, primary screen (AID 1159550); conditions: recombinant 6PGD, NADPH absorbance 341 nm; at 10 µM; stronger effect = higher value
# 6-phosphogluconate dehydrogenase, decarboxylating (Homo sapiens), sequence (P52209 whole entry, looked up): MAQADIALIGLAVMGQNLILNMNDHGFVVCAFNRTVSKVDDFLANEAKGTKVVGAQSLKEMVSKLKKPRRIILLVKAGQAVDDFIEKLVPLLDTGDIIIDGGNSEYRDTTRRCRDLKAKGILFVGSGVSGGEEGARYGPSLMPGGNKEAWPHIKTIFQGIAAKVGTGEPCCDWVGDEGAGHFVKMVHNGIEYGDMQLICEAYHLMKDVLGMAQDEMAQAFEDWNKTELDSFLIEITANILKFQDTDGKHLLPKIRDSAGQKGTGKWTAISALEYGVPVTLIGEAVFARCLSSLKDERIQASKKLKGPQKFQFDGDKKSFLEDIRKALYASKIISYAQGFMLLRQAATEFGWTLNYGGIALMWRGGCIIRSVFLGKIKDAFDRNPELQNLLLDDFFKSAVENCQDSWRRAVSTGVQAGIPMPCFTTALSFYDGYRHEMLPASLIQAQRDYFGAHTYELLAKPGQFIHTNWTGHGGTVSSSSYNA
# [2] = EMT-state selective cytotoxicity in co-culture – imaging, PC-3E GFP, TEM4-18 mCherry, primary screen (AID 1345086;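 active means compounds killing one labelled cell type while sparing the other, by normalised counts and ratio limits, not self-fluorescent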;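 on all read-outs here: cells exposed to compound for 72 h before imaging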;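 on red/green cell ratio (normalised): normalised mesenchymal count divided by normalised epithelial count so high means epithelial killing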); conditions: PC-3E GFP / TEM4-18 mCherry co-culture, imaging cell counts, at 1 µM; for red/green cell ratio (normalised): actives lie on both sides
# [3] = target: Mitogen-activated protein kinase 7 (Homo sapiens) (UniProt Q13164); assay: Gal4-ERK5 driven luciferase induction – cell-based, HTS, primary screen (AID 1508626;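 active means luciferase signal above three times the same-plate solvent-only control wells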;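 further: luciferase driven by Gal4-ERK5 fusion binding five Gal4 sites before minimal TATA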); conditions: HeLa Gal4-ERK5 transactivation, 18 h, at 5 µM, stronger effect = higher value
# Mitogen-activated protein kinase 7 (Homo sapiens), sequence (Q13164 whole entry, looked up, the tested form may be a part): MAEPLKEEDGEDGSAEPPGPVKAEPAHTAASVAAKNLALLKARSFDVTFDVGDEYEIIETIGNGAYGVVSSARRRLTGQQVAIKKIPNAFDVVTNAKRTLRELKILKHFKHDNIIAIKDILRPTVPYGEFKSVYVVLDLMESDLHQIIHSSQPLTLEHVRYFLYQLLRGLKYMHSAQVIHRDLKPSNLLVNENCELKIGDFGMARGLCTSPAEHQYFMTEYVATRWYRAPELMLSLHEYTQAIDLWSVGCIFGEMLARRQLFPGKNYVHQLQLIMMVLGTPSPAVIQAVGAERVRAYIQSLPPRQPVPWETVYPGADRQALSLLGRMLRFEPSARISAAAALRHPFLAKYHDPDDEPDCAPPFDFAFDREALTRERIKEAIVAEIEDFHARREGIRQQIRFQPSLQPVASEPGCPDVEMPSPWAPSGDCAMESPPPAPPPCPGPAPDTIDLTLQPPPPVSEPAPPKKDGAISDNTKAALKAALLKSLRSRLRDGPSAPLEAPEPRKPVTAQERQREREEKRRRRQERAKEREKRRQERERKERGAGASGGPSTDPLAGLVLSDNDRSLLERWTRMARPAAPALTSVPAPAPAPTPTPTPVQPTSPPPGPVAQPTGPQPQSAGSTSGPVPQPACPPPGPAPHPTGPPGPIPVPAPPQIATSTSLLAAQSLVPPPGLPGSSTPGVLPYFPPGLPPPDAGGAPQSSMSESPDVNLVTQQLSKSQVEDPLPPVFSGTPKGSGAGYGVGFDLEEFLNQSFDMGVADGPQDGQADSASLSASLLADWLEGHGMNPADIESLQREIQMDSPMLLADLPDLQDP
# [4] = blockers of polyQ-driven CASP3 activation – cell-based (AID 1583); conditions: polyglutamine-induced caspase-3 activation, cell assay; stronger effect = higher value;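 tested at 10 µM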
# [5] = yeast 75Q aggregation reduction – 75Q-TubU reporter (AID 1593); conditions: Yeast 75Q polyglutamine aggregation reporter
# [6] = restoration of touch response, mutant HTT neurons – whole organism, C. elegans mechanosensory neurons, N-terminal huntingtin (AID 1599); conditions: C. elegans polyQ-huntingtin mechanosensory neurons, stronger effect = higher value
# [7] = blockers of cytochrome c efflux from mitochondria – biochemical, purified mitochondria (AID 1603); conditions: stronger effect = lower value;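 further: mouse liver mitochondria challenged with calcium chloride; signal normalized to the plate average as 100%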
# [8] = polyglutamine aggregate formation blockers (AID 1604); conditions: polyglutamine-induced protein aggregation inhibition assay; stronger effect = higher value; tested at 2.5 µM
# [9] = glutamate transport activators, MN-1 cells, MN-1 cell line (AID 1612); conditions: MN-1 motor neuron cells, stronger effect = higher value;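 further: tested at 1 µM final; 0% = mean of DMSO vehicle wells on each plate; positive means more glutamate uptake than control and negative means less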
# [10] = GFP-Q80 aggregate reduction, neuronal-like cells, cell-based, NGF-treated PC12, GFPQ80 (AID 1614); conditions: PC12 NGF-treated GFP-polyQ80 inclusion reduction;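 further: lower means fewer inclusions and 0 means no inclusions at all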
# [11] = 75Q-TubH aggregate inhibition, S. cerevisiae, yeast (AID 1616); conditions: S. cerevisiae 75Q-TubH polyglutamine aggregation suppression; stronger effect = higher value
# [12] = P. berghei load reduction in hepatocytes – cell-based, HepG2, luciferase luminescence, HepG2 viability, primary screen (AID 624349; in the data active means parasite load remaining mostly below about 12%, no sharp cut-off; inactive means mostly above about 10%;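 further: 100% = mean of DMSO negative control wells on the same plate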); conditions: P. berghei liver stage in HepG2, luciferase luminescence, concentration not given here; parasite load remaining: stronger effect = lower value; viability: measured here: HepG2 viability without parasites
# [13] = test system: Aerobactin synthetase IucA (Klebsiella pneumoniae hvKP1); assay: IucA enzyme inhibition, primary screen, biochemical, Spectrum library (AID 1346200; call rule not given here;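 further: 100% = wells without compound and 0% = wells lacking enzyme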); conditions: malachite green pyrophosphate, A620, at 8 µM, stronger effect = lower value
# [14] = test system: Aerobactin synthetase IucA (Klebsiella pneumoniae, hypervirulent); assay: biochemical IucA inhibition screen of LOPAC library by absorbance (AID 1346212; call rule not given here;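 further: 100% = no compound wells and 0% = no enzyme wells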); conditions: IucA enzyme assay, absorbance (OD) readout; stronger effect = lower value;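 tested at 8 µM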
# [15] = viability loss with induced miR-34 in A549 – imaging, A549 dox-inducible miR-34, nuclei and caspase counts, primary screen (AID 1347080;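 active means compounds whose cell count with miR-34 switched on is under 0.7 times the count with it off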); conditions: A549 miR-34 inducible, Hoechst nuclei count, 48 h
# [16] = galactose survival enhancers in mitochondrial complex I cybrids – cell-based, galactose medium, ATP luminescence, primary screen (AID 1645843;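 active means z-score of at least 1.8 in each of two replicates, scored against plate mean and spread of sample wells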;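 further: positive z means more ATP and so rescue of galactose-driven cybrid death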); conditions: complex I mutant cybrid cells, 72 h, stronger effect = higher value
# [17] = MELAS cybrid and Rieske KO viability enhancers – cell-based, MELAS cybrids, Rieske KO mouse fibroblasts, CellTiter-Glo, primary screen (AID 1508586;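 active means mean z-score across replicates of 1.96 or higher in either the MELAS or the Rieske mutant cell line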;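 further: z relative to plate mean and SD of compound and empty wells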); conditions: low glucose
# [18] = target: NAD(+) hydrolase SARM1 (Homo sapiens) (UniProt Q6SZW1); assay: blocking NAD cleavage by SARM1 SAM-TIR – cell lysate, NAD-Glo luminescence (AID 1508614;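 active means compound whose remaining NAD level is above about 45 nM, limit read from the data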); conditions: SAM-TIR HEK293T lysate NADase, at 1 µM, stronger effect = higher value
# NAD(+) hydrolase SARM1 (Homo sapiens), sequence (Q6SZW1 whole entry, looked up): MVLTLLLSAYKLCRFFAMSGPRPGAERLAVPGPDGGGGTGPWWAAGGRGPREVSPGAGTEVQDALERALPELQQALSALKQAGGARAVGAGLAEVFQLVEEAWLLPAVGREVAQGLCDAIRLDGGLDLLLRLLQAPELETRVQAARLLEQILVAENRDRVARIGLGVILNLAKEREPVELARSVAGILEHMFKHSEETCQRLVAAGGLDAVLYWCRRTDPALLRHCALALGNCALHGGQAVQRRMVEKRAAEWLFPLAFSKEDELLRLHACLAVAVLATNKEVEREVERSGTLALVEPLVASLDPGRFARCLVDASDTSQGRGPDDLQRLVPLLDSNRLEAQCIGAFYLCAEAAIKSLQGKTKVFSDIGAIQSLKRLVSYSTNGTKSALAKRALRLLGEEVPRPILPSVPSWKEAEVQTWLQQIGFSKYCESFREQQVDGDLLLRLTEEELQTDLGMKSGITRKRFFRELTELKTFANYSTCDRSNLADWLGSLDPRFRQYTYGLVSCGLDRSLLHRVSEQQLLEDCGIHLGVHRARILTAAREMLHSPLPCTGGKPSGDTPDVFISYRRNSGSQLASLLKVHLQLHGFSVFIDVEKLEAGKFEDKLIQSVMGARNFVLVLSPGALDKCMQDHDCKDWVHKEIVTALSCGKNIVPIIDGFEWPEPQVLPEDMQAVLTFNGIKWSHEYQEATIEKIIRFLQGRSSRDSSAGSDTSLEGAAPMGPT
# [19] = measured here: epithelial PC-3E GFP cell survival
# [20] = measured here: mesenchymal TEM4-18 mCherry cell survival
# [21] = measured here: relative caspase fold change +Dox/-Dox
# [22] = measured here: total cells with miR-34 induction, stronger effect = lower value
# [23] = measured here: total cells without miR-34 induction
# [24] = MELAS cybrid survival, CellTiter-Glo 48 h, stronger effect = higher value
# [25] = Rieske KO mouse fibroblast survival, CellTiter-Glo 72 h
compound,measurement,setting,value
Oc1c(Cl)c(Cl)c(Cl)c(Cl)c1Cl,inhibition,[1],4.09% (inactive)
same,red/green cell ratio (normalised),[2],0.88 (inactive)
same,normalised cell number,[2]; [19],1.25
same,normalised cell number,[2]; [20],1.1
same,luciferase signal,[3],480 AU (active)
NC(=NCCC[C@H](N)C(=O)O)N[N+](=O)[O-],inhibition,[4],-12.4% and -12.2%
same,score,[5],0.79 and 1.25
same,rescue above control,[6],-0.39 and 5.97
same,cytochrome c release ratio,[7],0.94 and 0.84
same,inhibition of aggregation,[8],34.7% and 12.9%
same,glutamate uptake change,[9],19.3% and -1.48%
same,inclusion score,[10],2
same,aggregation suppression score,[11],1.04 and 1.38
same,parasite load remaining,[12],100% (inactive)
same,viability,[12],68.5%
same,inhibition,[1],3.83% (inactive)
same,activity remaining,[13],121% (inactive)
same,remaining activity,[14],115% (inactive)
same,fold change,[15]; stronger effect = lower value,1.02 (inactive)
same,fold change,[15]; [21],0.79
same,cell count,[15]; [22],10000
same,cell count,[15]; [23],9830
same,luciferase signal,[3],44 AU (inactive)
same,z-score,[16],0.525 (inactive)
c1ccc(N=Nc2ccccc2)cc1,inhibition,[4],-11.7%
same,score,[5],0.28
same,rescue above control,[6],6.73
same,cytochrome c release ratio,[7],0.73
same,inhibition of aggregation,[8],88.8%
same,glutamate uptake change,[9],-16%
same,aggregation suppression score,[11],0.313
same,parasite load remaining,[12],103% (inactive)
same,viability,[12],66.9%
same,inhibition,[1],14.4% (inactive)
same,red/green cell ratio (normalised),[2],0.85 (inactive)
same,normalised cell number,[2]; [19],1.3
same,normalised cell number,[2]; [20],1.1
same,activity remaining,[13],103% (inactive)
same,luciferase signal,[3],40 AU (inactive)
COc1cc2c(cc1OC)[C@@H]1C(=O)c3ccc(O)c(CC=C(C)C)c3O[C@@H]1CO2,inhibition,[1],-10.7% (inactive)
same,activity remaining,[13],103% (inactive)
C=C1C2CC[C@@]3(C)[C@H](c4ccoc4)OC(=O)C[C@]13O[C@H]1CC(=O)C(C)(C)[C@H](C(OC(C)=O)C(=O)OC)[C@@]21C (some centres undefined),inhibition,[1],6.78% (inactive)
same,activity remaining,[13],88.1% (inactive)
CC1C[C@H]2CC(=O)[C@H]3CCCN4CCC[C@H]2[C@]34C1 (some centres undefined),inhibition,[1],-1.6% (inactive)
same,activity remaining,[13],91.3% (inactive)
CC(=O)OC1CN2CCC1CC2 (centres undefined),inhibition,[4],0.37%
same,score,[5],1.53
same,rescue above control,[6],-10.7
same,cytochrome c release ratio,[7],0.82
same,inhibition of aggregation,[8],22.1%
same,glutamate uptake change,[9],24.5%
same,inclusion score,[10],2
same,aggregation suppression score,[11],1.12
same,inhibition,[1],8.99% (inactive)
same,red/green cell ratio (normalised),[2],0.81 (inactive)
same,normalised cell number,[2]; [19],1.08
same,normalised cell number,[2]; [20],0.87
same,fold change,[15]; stronger effect = lower value,0.909 (inactive)
same,fold change,[15]; [21],0.869
same,cell count,[15]; [22],8550
same,cell count,[15]; [23],9400
same,z-score,[17]; [24],-3.18 (inactive)
same,z-score,[17]; [25],-1.86
same,remaining NAD,[18],10 nM (inactive)
CCCCOC(=O)c1ccccc1C(=O)OCCCC,parasite load remaining,[12],68.9% (inactive)
same,viability,[12],91.7%
same,inhibition,[1],4.37% (inactive)
same,red/green cell ratio (normalised),[2],1.22 (inactive)
same,normalised cell number,[2]; [19],0.78
same,normalised cell number,[2]; [20],0.95
same,fold change,[15]; stronger effect = lower value,0.891 (inactive)
same,fold change,[15]; [21],1.43
same,cell count,[15]; [22],10600
same,cell count,[15]; [23],11900
same,remaining NAD,[18],10 nM (inactive)
same,luciferase signal,[3],76 AU (inactive)
COc1cc2c(c(OC)c1OC)-c1ccc(O)c(=O)cc1[C@@H](NC(C)=O)CC2,inhibition,[1],7.64% (inactive)
same,activity remaining,[13],120% (inactive)
C=CCc1ccc2c(c1)OCO2,inhibition,[4],-35.5%
same,score,[5],0.7
same,rescue above control,[6],-4.01
same,cytochrome c release ratio,[7],0.78
same,inhibition of aggregation,[8],27.9%
same,glutamate uptake change,[9],1.11%
same,aggregation suppression score,[11],0.706
same,parasite load remaining,[12],147% (inactive)
same,viability,[12],87.4%
same,inhibition,[1],7.49% (inactive)
same,red/green cell ratio (normalised),[2],0.79 (inactive)
same,normalised cell number,[2]; [19],1.31
same,normalised cell number,[2]; [20],1.03
same,activity remaining,[13],124% (inactive)
same,luciferase signal,[3],40 AU (inactive)
O=C1CCCN1CC#CCN1CCCC1,inhibition,[4],17.7%
same,score,[5],1.21
same,rescue above control,[6],3.59
same,cytochrome c release ratio,[7],0.97
same,inhibition of aggregation,[8],79.6%
same,glutamate uptake change,[9],5.01%
same,inclusion score,[10],1
same,aggregation suppression score,[11],1.3
same,parasite load remaining,[12],75.3% (inactive) and 41.2% (inactive)
same,viability,[12],88.4% and 99%
same,inhibition,[1],-3.4% (inactive)
same,activity remaining,[13],119% (inactive)
same,remaining activity,[14],119% (inactive)
same,fold change,[15]; stronger effect = lower value,1.1 (inactive) and 0.966 (inactive) and 0.92 (inactive)
same,fold change,[15]; [21],0.937 and 0.652 and 1.46
same,cell count,[15]; [22],11000 and 8640 and 10100
same,cell count,[15]; [23],10100 and 8940 and 11000
same,z-score,[17]; [24],-0.379 (inactive)
same,z-score,[17]; [25],-0.277
same,luciferase signal,[3],44 AU (inactive)
same,z-score,[16],0.355 (inactive) and 1.75 (inactive) and 0.67 (inactive)
